Source: PubChem BioAssay (NCATS)
Unmarked numbers belong to inactive results. Results filed as inconclusive are left out. Active and inactive are the calls of the source. Unless noted, the call rests on the fitted dose curve; in most records, active means well fitted curve in either direction with a large enough effect (not every such curve was filed as active); inconclusive means small, poorly fitted or top-dose-only effect, or another doubt; inactive means flat fitted curve, though single readings scatter.

What was measured:
[1] = biological target: Lysosomal acid glucosylceramidase (Homo sapiens) (UniProt P04062); test: Glucocerebrosidase-p2 (AID 348; in the data active means potency below about 10 µM; further: potency means the concentration at half of the fitted maximal effect); conditions: purified GBA, blue fluorogenic substrate, 40 min
Sequence of Lysosomal acid glucosylceramidase (Homo sapiens) (P04062 whole entry, looked up): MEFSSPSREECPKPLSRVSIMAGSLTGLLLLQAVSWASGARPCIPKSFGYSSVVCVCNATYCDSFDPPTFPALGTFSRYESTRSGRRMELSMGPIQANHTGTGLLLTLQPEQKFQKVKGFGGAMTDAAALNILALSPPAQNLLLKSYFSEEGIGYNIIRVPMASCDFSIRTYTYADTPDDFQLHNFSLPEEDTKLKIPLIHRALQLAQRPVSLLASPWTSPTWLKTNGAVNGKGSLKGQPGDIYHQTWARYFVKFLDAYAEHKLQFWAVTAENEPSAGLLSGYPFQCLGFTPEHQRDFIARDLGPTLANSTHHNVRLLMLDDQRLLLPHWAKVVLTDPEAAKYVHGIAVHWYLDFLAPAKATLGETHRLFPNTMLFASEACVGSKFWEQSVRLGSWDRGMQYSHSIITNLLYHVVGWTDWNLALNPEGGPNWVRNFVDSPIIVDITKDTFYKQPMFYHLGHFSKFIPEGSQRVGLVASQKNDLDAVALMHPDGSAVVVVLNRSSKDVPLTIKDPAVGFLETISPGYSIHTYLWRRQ
Procedure, shortened: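 Compounds titrated from 0.6 nM upwards against 0.2 nM enzyme in pH 5.9 citric acid/KH2PO4, taurocholate, tween-20; blue fluorogenic substrate 80 uM, 40 min room temperature, stopped and read Ex 365/Em 440 for AC50.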

[2] = AP1 Signaling Pathway (AID 357); conditions: ME-180 AP-1-bla reporter, EGF-induced, beta-lactamase ratio, 5 h; at 7.69 µM (top of the series) unless noted;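 further: ME-180 reporter cells stimulated with EGF at its EC50 level; on the % scale 0 is the no-effect control and ±100 the full control effect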
Procedure, shortened: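 Read-out was the 460nm/530nm emission ratio (excitation 405nm) after CCF4 loading for 2.5 hours at room temperature. Cells carried an AP-1-driven beta-lactamase reporter, were stimulated with EC50 EGF plus compound for 5 hours, and AC50 values came from titrations.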

[3] = biological target: Cytochrome P450 1A2 (Homo sapiens) (UniProt P05177); test: p450-cyp1a2 (AID 410; calls by dose curve; further: potency means the concentration at half of the fitted maximal effect;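 on activity change, negative = inhibition: -100% = full effect of reference inhibitor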); conditions: recombinant CYP1A2, luciferin-ME demethylation, luminescence; series mostly up to 11.4 µM
Sequence of Cytochrome P450 1A2 (Homo sapiens) (P05177 whole entry, looked up): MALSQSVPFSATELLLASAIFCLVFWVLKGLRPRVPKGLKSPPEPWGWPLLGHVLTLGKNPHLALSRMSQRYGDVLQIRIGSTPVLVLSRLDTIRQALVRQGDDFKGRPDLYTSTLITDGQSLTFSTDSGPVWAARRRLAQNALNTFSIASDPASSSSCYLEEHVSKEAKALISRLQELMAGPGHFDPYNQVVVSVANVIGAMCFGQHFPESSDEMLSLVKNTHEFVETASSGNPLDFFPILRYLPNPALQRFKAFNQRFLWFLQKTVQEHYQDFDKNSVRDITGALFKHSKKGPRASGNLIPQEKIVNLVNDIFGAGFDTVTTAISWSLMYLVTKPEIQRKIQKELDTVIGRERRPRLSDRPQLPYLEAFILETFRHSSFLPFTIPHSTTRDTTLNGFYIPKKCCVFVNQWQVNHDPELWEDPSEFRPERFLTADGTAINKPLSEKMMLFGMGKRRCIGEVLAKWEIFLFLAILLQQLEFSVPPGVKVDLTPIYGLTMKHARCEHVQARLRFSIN
Procedure, shortened: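 Inhibition was calculated relative to 57 uM furafylline (full inhibition). The reaction used human CYP1A2 at 20nM with Luciferin-ME at its Km, 100uM, driven by an NADPH-regenerating system for 60 min at room temperature.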

[4] = NFAT Signaling Pathway (AID 444); conditions: Jurkat NFAT-bla M1, carbachol, beta-lactamase ratio, 5 h; at 7.69 µM (top of the series) unless noted;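 further: carbachol stimulus at about its EC50 of 1 µM final; on the % scale 0 is the no-effect control and ±100 the full control effect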
Procedure, shortened: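 Jurkat cells with NFAT-driven β-lactamase reporter and co-expressed M1 receptor, stimulated with carbachol (final 1 uM, ~EC50), compound titration, 5 h at 37 °C. CCF4 loaded 1 h at RT; 460/530 nm ratio gave %activity and AC50.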

[5] = Stat Signaling Pathway (AID 446); conditions: ME-180 SIE beta-lactamase reporter, IL-6 stimulated, 5 h; at 7.69 µM (top of the series) unless noted;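 further: ME-180 cervical cancer cells given 40 pM IL-6 alongside compound; SIE-controlled beta-lactamase reporter measured as 460/530 nm FRET emission ratio; on the % scale 0 is the no-effect control and ±100 the full control effect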
Procedure, shortened: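 Reporter line: ME-180 cervical carcinoma, SIE-beta-lactamase. Treatment: compound with 40 pM IL-6, 5 hrs, 37 C, in low-serum OPTI-MEM with 10 mM HEPES pH 7.3. Detection: 460/530 nm fluorescence.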

[6] = biological target: Glucocorticoid receptor (Homo sapiens) (UniProt P04150); test: GR-EFC Redistribution (AID 451; calls by dose curve; further: potency means the concentration at half of the fitted maximal effect); conditions: CHO-K1 GR-EFC translocation, beta-gal luminescence, 2 h
Sequence of Glucocorticoid receptor (Homo sapiens) (P04150 whole entry, looked up, the tested form may be a part): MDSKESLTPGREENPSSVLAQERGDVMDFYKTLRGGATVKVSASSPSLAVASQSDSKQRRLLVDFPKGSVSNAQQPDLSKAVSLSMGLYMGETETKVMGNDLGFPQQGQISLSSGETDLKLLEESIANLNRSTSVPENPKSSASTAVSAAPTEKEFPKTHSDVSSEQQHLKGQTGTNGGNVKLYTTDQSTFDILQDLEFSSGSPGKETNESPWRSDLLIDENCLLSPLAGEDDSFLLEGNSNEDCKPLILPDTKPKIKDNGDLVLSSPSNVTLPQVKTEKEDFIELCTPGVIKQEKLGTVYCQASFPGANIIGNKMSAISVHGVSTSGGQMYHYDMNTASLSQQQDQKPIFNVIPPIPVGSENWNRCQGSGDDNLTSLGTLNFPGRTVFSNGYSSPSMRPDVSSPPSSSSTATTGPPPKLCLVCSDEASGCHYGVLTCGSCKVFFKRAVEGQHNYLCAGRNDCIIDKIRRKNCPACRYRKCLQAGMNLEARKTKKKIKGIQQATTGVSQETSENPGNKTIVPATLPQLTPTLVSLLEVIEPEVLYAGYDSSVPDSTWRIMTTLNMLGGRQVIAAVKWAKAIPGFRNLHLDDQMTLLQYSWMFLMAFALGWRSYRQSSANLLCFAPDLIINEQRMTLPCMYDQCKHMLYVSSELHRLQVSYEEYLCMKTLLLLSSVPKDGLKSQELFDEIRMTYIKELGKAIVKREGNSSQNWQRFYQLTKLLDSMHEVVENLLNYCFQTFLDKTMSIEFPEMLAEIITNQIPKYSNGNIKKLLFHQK
Procedure, shortened: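 CHO-K1 cells expressing nuclear EA and GR-ED fragments of b-gal; compounds titrated up to 46 uM final, 2 h at 37 C. GR nuclear translocation read as complemented b-gal luminescence after 1 h RT detection.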

[7] = biological target: Mitogen-activated protein kinase 10 (Mus musculus) (UniProt Q61831); test: JNK3 AlphaScreen Assay (AID 530); conditions: JNK3 lysate, c-Jun phosphorylation; series mostly up to 11.4 µM;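 further: kinase came from lysate of stimulated human HepG2 cells; signal reports phosphorylation of biotinylated GST-cJun 1-79 at Ser73 with 10 µM ATP; on the % scale 0 is the no-effect control and ±100 the full control effect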
Procedure, shortened: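 qHTS format: compounds tested as titrations against IL-1beta/TNF-alpha-activated HepG2 lysate JNK3 with biotin-GST-cJun substrate and 10 uM ATP at room temperature. Loss of anti-phospho-cJun AlphaScreen signal indicates inhibition.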

[8] = biological target: Glucocorticoid receptor (Homo sapiens) (UniProt P04150); test: GR-GFP Redistribution (AID 450;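 active means compounds whose dose series gives a full or clear partial fitted curve of increased nuclear translocation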; further: potency means the concentration at half of the fitted maximal effect); conditions: U2OS GR-GFP nuclear translocation, laser cytometry, 2 h
[9] = biological target: 3',5'-cyclic-AMP phosphodiesterase 4B (Homo sapiens) (UniProt Q07343); test: qHTS Assay for Inhibitors of PDE-IV (AID 607; active means well fitted activation curve with a large enough effect in the main read-out, with a control signal flat, not every such curve was filed as active; further: % of control where 0% means no effect); conditions: HEK293 ACTOne CNG channel cells, membrane potential fluorescence; series mostly up to 22.9 µM
Sequence of 3',5'-cyclic-AMP phosphodiesterase 4B (Homo sapiens) (Q07343 whole entry, looked up): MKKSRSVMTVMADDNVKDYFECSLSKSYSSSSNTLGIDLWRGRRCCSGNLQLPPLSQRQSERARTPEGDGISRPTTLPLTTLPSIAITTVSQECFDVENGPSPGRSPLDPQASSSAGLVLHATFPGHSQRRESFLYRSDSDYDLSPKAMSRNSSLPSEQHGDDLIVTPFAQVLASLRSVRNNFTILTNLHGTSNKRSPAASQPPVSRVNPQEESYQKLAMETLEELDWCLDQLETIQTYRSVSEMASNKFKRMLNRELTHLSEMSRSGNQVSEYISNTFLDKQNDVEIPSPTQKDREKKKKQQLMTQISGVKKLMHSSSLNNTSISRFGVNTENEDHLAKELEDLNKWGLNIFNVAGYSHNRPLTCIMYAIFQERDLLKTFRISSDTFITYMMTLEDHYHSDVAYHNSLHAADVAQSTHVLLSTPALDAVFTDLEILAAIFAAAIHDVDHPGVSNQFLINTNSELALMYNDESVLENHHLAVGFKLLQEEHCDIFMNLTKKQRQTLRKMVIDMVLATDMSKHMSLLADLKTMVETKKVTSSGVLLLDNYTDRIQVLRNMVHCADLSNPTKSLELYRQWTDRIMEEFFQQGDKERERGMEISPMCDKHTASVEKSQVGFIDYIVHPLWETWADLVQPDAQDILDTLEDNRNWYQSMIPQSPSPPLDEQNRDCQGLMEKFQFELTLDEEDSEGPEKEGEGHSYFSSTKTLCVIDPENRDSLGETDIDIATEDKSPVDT
Procedure, shortened: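 Cell-based read-out of cAMP via a modified cyclic nucleotide-gated channel and membrane potential dye (535/590 nm) in HEK293 cells expressing PDE4 endogenously. Compounds tested up to 22.9 uM final; 100 uM RO 20-1724 reference.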

[10] = qHTS Assay for Identification of Small Molecule Agonists for Hypoxia Response Element Signaling Pathway (AID 914; active means well fitted activation curve with a large enough effect in the signal ratio, with a control signal flat, not every such curve was filed as active; the % refers to the signal ratio; further: % of control where 0% means no effect); conditions: ME-180 HRE-bla reporter, beta-lactamase ratio, CoCl2, 17 h; activation: stronger effect = higher value
Procedure, shortened: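 ME-180 cells carrying an HRE-driven beta-lactamase reporter were treated with compounds in a titration series plus an EC50 level of CoCl2 for 17 h at 37 degrees Celsius; CCF4 readout as the 460nm/530nm ratio gave AC50 values.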

[11] = biological target: Cytochrome P450 2C19 (Homo sapiens) (UniProt P33261); test: qHTS Assay for Inhibitors and Substrates of Cytochrome P450 2C19 (AID 899; active means well fitted inhibition curve with a large enough effect; further: nearly all actives have a fitted effect of over 60% in size; further: potency means the concentration at half of the fitted maximal effect); conditions: recombinant CYP2C19, luciferin-H EGE luminescence; series mostly up to 11.4 µM
Sequence of Cytochrome P450 2C19 (Homo sapiens) (P33261 whole entry, looked up): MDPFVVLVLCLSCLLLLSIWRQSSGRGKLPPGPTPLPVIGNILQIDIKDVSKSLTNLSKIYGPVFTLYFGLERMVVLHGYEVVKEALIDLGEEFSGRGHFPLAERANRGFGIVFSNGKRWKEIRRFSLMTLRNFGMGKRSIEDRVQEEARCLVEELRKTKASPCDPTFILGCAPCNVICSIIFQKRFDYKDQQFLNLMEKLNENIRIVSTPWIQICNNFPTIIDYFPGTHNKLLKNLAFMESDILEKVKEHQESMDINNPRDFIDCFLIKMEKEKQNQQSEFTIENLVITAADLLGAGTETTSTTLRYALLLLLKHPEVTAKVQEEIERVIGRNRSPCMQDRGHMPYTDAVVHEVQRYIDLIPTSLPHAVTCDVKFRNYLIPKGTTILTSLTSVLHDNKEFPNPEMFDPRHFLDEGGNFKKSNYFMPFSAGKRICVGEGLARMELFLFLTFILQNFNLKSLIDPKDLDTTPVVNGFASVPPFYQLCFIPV
Procedure, shortened: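 Signal comes from luciferase acting on luciferin released by CYP2C19-mediated hydroxylation of Luciferin-H EGE, 10uM (KM). Assay mix: 5nM enzyme, 50mM KPO4; 60 min at 37C with NADPH regeneration. Data normalized against 57uM ketoconazole.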

| Structure (SMILES) | Potency [1] | activity change, negative = inhibition [2] | Potency [3] | activity change, negative = inhibition [4] | activity, negative = inhibition [5] | Potency [6] | Potency [7] | activity change, negative = inhibition [3] | Potency [8] | Potency [9] | activation [10] | Potency [11] |
| --- | --- | --- | --- | --- | --- | --- | --- | --- | --- | --- | --- | --- |
| CC(C)C(O)(C(C)C)C(C)C | > 11.4 µM | 7.29% | inactive | 3.44% | 13.2% | > 9.22 µM | inactive |  |  |  |  |  |
| O=C(O)[C@H]([C@H]1NCCS1)N1Cc2ccccc2C1 | > 11.4 µM | 11% |  | 5.16% | 2.46% |  | inactive | -13.4% [at 2.29 µM] | > 46 µM | inactive | 13.9% |  |
| CSc1nnnc2ccccc12 | > 11.4 µM | -4.35% | 3.16 µM (active) | 3.54% | 0.181% |  | inactive |  | > 46 µM | inactive |  | inactive |
| C[Si](C)(c1ccc(C(=O)O)cc1)c1ccc(C(=O)O)cc1 | > 11.4 µM | -1.98% | inactive | -2.05% | 14.2% |  | inactive |  | > 46 µM | inactive |  |  |
| O=C(O)c1nc(-c2ccccc2)[nH]c1C(=O)O | > 11.4 µM | -6.16% | 1 µM (active) | -19.8% | -26.6% |  | inactive |  | > 46 µM | inactive |  | 3.16 µM (active) |
| O=C(O)C(Cc1cccs1)C(=O)O | > 11.4 µM | 7.58% |  | 8.62% | 0.541% |  | inactive | -2.1% [at 2.29 µM] | > 46 µM | inactive |  | inactive |
| CC(C)(C)c1cc2c(O)c(c1)Cc1cc(C(C)(C)C)cc(c1O)Cc1cc(C(C)(C)C)cc(c1O)Cc1cc(C(C)(C)C)cc(c1O)Cc1cc(C(C)(C)C)cc(c1O)Cc1cc(C(C)(C)C)cc(c1O)Cc1cc(C(C)(C)C)cc(c1O)Cc1cc(C(C)(C)C)cc(c1O)C2 | > 11.4 µM | 6.61% | inactive | -14.8% | -5.63% |  | inactive |  | > 46 µM | inactive |  |  |
| N[C@@H](Cc1ccnnc1)C(=O)O | > 11.4 µM | -10.1% |  | 13.5% | -4.41% |  | inactive | -10.6% [at 2.29 µM] | > 46 µM |  |  |  |
